In the supplement of paper PMC7156485:

What was measured:
Conditions in all cases: concentration: 10 µM; 24 h
[1] = system: HCC1569; test: cell number relative to DMSO (% of DMSO); higher = more cells (less growth inhibition / toxicity)
Method in brief: (§1)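 H1.0 nuclear intensity or cell number is stated as percent of the plate control, based on the median of replicates, and HCC1569 values were smoothed for positional effects. These came from HCC1569 and TDF cells treated with compounds at 10 µM for 24 h at 37 °C in triplicate, then fixed in 3.7% formaldehyde and stained with a rabbit anti-H1.0 antibody, an AlexaFluor 647 secondary and DAPI.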

[2] = system: TDF; test: as above
Method in brief: as §1

[3] = system: TDF; test: H1.0 immunofluorescence intensity relative to DMSO (% of DMSO); higher = stronger H1.0 induction, active = 120 or more
Method in brief: as §1

[4] = system: HCC1569; test: H1.0 immunofluorescence intensity relative to DMSO (% of DMSO); higher = stronger H1.0 induction, active = 140 or more
Method in brief: as §1
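Wherever H1.0 immunofluorescence intensity relative to DMSO is given: TDF is a line of transformed human dermal fibroblasts of mesenchymal origin.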
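Wherever cell number relative to DMSO is given: TDF denotes transformed human dermal fibroblasts of mesenchymal origin.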

Structure (SMILES)	cell number [1]	cell number [2]	H1.0 immunofluorescence intensity [3]	H1.0 immunofluorescence intensity [4]
Cc1cc(Nc2nc(NC(C)c3ccc(F)cc3)c(C#N)cc2F)n[nH]1 (stereo unspecified)	51.8	28	167 (active)	146 (active)
O=C(/C=C/c1cccnc1)NCCCCC1CCN(C(=O)c2ccccc2)CC1	106	107	98.9 (inactive)	90.3 (inactive)
Cl.NCC(O)C1CCCCCCC1 (stereo unspecified) [2-Cyclooctyl-2-hydroxyethylamine hydrochloride]	101	103	97.1 (inactive)	92.8 (inactive)
O=C(CCl)c1c[nH]c2ccccc12 [2-chloro-1-(1H-indol-3-yl)ethanone]	63.6	55	125 (active)	150 (active)
CCCCCC=CCC=CCC=CCCCCC(=O)O [6(Z), 9(Z), 12(Z)-Octadecatrienoic Acid]	101	93.2	91.1 (inactive)	105 (inactive)
N=S(=O)([O-])Cc1noc2ccccc12.[Na+] [Zonisamide sodium]	104	117	92.2 (inactive)	98.6 (inactive)
N[C@@H](CCCC(=O)O)C(=O)O [L-2-aminoadipic acid]	105	109	99.8 (inactive)	93.6 (inactive)
CC(=O)OCC(=O)[C@@]1(O)CC[C@H]2[C@@H]3CCC4=CC(=O)CC[C@]4(C)[C@@]3(F)[C@@H](O)C[C@@]21C	103	103	80 (inactive)	104 (inactive)
Cc1cc(N)c2ccccc2[n+]1CCCCCCCCCC[n+]1c(C)cc(N)c2ccccc21.[Cl-].[Cl-] [Dequalinium dichloride]	74.8	64.1	102 (inactive)	123 (inactive)
Nc1nc(N)c2nc(-c3ccccc3)c(N)nc2n1 [Triamterene]	98.6	112	85.8 (inactive)	102 (inactive)
NC(=NCc1ccccc1)NC(=O)c1nc(Cl)c(N)nc1N [Benzamil]	99.9	99.9	98.7 (inactive)	112 (inactive)
COc1c(O)c2c(=O)cc(OC)c3c4c(OC)cc(=O)c5c(O)c(OC)c6c(c(c1CC(C)(O)C6C(C)=O)c23)c54 (stereo unspecified) [Hypocrellin A]	75.8	67.1	97.2 (inactive)	108 (inactive)
COc1ccc2c(c1)c(CC(=O)N1CCOCC1)c(C)n2C(=O)c1ccc(Cl)cc1	102	104	94.6 (inactive)	104 (inactive)
COc1ccccc1N1CCN(CCN(C(=O)C2CCCCC2)c2ccccn2)CC1.O=C(O)C=CC(=O)O	104	102	101 (inactive)	100 (inactive)
Cc1cc(I)ccc1Nc1c(C(=O)NOCC2CC2)cc(F)c(F)c1F	97.2	95.6	91.1 (inactive)	116 (inactive)
CC(=O)NC(CSCC=C(C)CCC=C(C)CCC=C(C)C)C(=O)O (stereo unspecified) [Acetyl-farnesyl-cysteine]	100	104	97.2 (inactive)	96.3 (inactive)
CCC=CCC=CCC=CCC=CCC=CCCC(=O)OC(COCCCCCCCCCCCCCCCC)COP(=O)([O-])OCC[N+](C)(C)C (stereo unspecified)	105	107	94.3 (inactive)	99.4 (inactive)
CCCCCC=CCC(O)C=CC=CCCC(=O)O [Tetranor-12(R)-HETE]	104	93.9	100 (inactive)	102 (inactive)
CN(C)c1ccccc1CN1CCCN(Cc2ccccc2N(C)C)C1c1ccncc1	83.9	65.2	109 (inactive)	137 (inactive)
C[N+](C)(C)CC(O)CC(=O)[O-].Cl (racemic)	102	120	97.1 (inactive)	90.1 (inactive)
Nc1ncnc2c1cnn2-c1ccccc1	103	110	91.4 (inactive)	104 (inactive)
CCOC(OCC)P(=O)(O)CCCNCc1ccc(Cl)c(Cl)c1	108	95.6	98.3 (inactive)	102 (inactive)
COc1ncnc(NS(=O)(=O)c2ccc(N)cc2)c1OC [Sulfadoxine]	104	97.4	91.9 (inactive)	89.2 (inactive)
N#CCCc1ccc2c(c1)-c1[nH]c3ccc([N+](=O)[O-])cc3c1CC(=O)N2 [Alsterpaullone,                   2-Cyanoethyl]	63.2	32.7	112 (inactive)	113 (inactive)
